From PubChem BioAssay
Where “and” joins values, the source holds several entries; their conditions need not be identical. Identical values can stand only once. A number with no mark means an inactive call. Calls of active or inactive are those of the source. Rule as the data show it, unless noted: active = inhibition above about 42%; inactive = the rest.

Key:
[1] = target: Nuclear receptor coactivator 3 (Homo sapiens) (UniProt Q9Y6Q9); assay: SRC3 coactivator transcriptional activity inhibitors, confirmation, cell-based, luminescence, quadruplicate (AID 588792;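 active = mean inhibition over 43.08%, the solvent-only control mean plus 3 SD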;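 also: 0% = DMSO treated cells and 100% = gossypol at 36 µM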); conditions: HEK293 GAL4-SRC3 luciferase reporter, at 3.6 µM, hits give high values
[2] = test system: transactivating tegument protein VP16 (Human herpesvirus 1), Gal4-VP16 luciferase reporter; assay: VP16 transactivation inhibitors, counter-screen for SRC3 inhibitor project, cell-based, luminescence, high throughput (AID 588794; in the data active = inhibition above about 30%); conditions: mammalian cells, VP16-driven luciferase reporter luminescence; at 3.6 µM; hits give high values
[3] = target: Nuclear receptor coactivator 1 (Homo sapiens) (UniProt Q15788); assay: SRC1 coactivator transcriptional activity inhibitors, confirmation, cell-based, luminescence, quadruplicate (AID 588820;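 active = mean inhibition above 46.68%, the untreated control wells mean plus 3 SD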;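 also: 0% = DMSO wells and 100% = gossypol 36 µM treated wells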); conditions: HEK293 GAL4-SRC1 luciferase reporter, at 3.6 µM, hits give high values
[4] = VP16 transactivation inhibitors, counter-screen for SRC1 inhibitor project, cell-based, luminescence, high throughput (AID 588824; in the data active = inhibition above about 25%); conditions: cell-based VP16 transactivation luciferase luminescence; at 3.6 µM; hits give high values
[5] = StAR promoter reporter inhibitors, counter-screen for LRH-1 inverse agonist project, cell-based, luminescence, high throughput (AID 651611; in the data active = inhibition above about 28%); conditions: StAR promoter luciferase reporter counterscreen, at 3.6 µM, hits give high values
[6] = target: Nuclear receptor subfamily 5 group A member 2 (Homo sapiens) (UniProt O00482); assay: LRH-1 (NR5A2) inverse agonists, retest, confirmation, cell-based, luminescence (AID 651613); conditions: cell-based LRH-1 luciferase reporter, inverse agonism; at 3.6 µM; hits give high values;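 also: HEK293T cells co-transfected with LRH-1 and StAR promoter luciferase reporter; 0% = vehicle wells and 100% = parental cells lacking receptor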
[7] = target: Steroidogenic factor 1 (Homo sapiens) (UniProt Q13285); assay: SF1 (NR5A1) inverse agonists, counter-screen for LRH-1 inverse agonist project, cell-based, luminescence, high throughput (AID 651614; in the data active = inhibition above about 44%;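 also: cells cotransfected with StAR promoter reporter and SF1 expression vector; 0% = vehicle on cells with receptor and 100% = vehicle on cells lacking receptor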); conditions: cell-based SF1 luciferase reporter, at 3.6 µM, hits give high values
[8] = VP16 transactivation reporter inhibitors, counter-screen for LRH-1 inverse agonist project, cell-based, luminescence, high throughput (AID 651615; in the data active = inhibition above about 33%); conditions: Gal4-VP16 luciferase reporter cells, at 3.6 µM, hits give high values

Chain of Nuclear receptor subfamily 5 group A member 2 (Homo sapiens) (O00482 whole entry, looked up): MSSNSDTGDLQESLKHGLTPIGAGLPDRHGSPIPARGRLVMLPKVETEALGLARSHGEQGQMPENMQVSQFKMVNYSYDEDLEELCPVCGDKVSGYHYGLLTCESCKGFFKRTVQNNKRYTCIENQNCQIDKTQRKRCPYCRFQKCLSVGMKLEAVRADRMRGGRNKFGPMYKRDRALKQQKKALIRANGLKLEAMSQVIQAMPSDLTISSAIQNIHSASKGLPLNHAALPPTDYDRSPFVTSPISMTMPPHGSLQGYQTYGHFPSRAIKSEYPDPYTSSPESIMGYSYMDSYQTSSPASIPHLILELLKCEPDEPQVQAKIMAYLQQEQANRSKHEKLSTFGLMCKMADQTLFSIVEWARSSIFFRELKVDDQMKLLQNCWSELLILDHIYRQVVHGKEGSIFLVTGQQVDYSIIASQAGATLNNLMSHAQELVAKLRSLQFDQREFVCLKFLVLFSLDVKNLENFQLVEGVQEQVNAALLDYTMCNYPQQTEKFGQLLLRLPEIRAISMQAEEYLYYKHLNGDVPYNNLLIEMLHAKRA
Chain of Nuclear receptor coactivator 3 (Homo sapiens) (Q9Y6Q9 whole entry, looked up, the tested form may be a part): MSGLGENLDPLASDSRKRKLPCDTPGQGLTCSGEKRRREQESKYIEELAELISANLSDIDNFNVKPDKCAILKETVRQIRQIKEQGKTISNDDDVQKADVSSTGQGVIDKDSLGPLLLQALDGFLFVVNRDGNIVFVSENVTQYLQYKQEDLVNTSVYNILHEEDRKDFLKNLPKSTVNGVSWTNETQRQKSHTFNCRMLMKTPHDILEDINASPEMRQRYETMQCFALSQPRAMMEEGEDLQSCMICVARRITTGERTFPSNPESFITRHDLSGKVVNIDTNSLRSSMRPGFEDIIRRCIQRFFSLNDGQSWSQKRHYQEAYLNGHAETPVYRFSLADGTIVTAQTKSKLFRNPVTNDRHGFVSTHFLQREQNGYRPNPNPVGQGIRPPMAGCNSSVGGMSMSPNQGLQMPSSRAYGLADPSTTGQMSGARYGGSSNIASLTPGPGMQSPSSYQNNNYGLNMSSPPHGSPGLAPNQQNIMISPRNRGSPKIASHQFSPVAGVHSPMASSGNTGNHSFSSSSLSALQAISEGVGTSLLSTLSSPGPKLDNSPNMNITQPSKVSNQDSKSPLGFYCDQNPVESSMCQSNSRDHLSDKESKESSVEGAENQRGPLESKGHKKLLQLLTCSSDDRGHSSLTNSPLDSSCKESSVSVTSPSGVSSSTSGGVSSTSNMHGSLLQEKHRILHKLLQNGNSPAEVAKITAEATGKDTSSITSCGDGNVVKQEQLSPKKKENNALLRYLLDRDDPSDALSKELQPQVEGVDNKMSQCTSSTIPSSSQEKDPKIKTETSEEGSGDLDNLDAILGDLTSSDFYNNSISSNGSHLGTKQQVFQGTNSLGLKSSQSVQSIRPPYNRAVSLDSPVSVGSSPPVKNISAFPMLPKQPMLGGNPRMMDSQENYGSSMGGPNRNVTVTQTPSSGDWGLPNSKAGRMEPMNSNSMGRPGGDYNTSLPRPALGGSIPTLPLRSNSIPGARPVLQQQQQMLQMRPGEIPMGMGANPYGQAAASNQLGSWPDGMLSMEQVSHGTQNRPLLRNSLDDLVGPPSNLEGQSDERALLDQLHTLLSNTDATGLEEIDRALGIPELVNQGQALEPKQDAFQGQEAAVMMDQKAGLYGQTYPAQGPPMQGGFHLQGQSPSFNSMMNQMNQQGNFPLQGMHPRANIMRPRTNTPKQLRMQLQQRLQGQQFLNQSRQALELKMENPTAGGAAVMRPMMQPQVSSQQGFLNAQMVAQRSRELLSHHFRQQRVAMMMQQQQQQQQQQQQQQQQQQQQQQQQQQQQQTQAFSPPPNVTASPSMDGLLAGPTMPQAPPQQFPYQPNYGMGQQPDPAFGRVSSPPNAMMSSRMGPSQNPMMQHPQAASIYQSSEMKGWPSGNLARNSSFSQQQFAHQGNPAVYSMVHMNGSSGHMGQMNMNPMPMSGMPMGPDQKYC
Chain of Steroidogenic factor 1 (Homo sapiens) (Q13285 whole entry, looked up, the tested form may be a part): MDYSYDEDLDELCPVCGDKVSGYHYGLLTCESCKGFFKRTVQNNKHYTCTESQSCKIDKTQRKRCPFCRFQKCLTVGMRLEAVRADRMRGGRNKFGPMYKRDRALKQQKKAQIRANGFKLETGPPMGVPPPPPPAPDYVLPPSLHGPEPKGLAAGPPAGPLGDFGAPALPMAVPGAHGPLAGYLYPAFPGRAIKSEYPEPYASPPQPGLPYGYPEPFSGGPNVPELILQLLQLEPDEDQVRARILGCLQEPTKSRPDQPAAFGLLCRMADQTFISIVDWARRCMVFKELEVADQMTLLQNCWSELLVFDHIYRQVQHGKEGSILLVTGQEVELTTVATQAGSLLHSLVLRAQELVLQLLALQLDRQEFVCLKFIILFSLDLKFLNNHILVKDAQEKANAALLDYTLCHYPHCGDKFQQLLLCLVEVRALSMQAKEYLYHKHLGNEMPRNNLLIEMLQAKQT
Chain of Nuclear receptor coactivator 1 (Homo sapiens) (Q15788 whole entry, looked up, the tested form may be a part): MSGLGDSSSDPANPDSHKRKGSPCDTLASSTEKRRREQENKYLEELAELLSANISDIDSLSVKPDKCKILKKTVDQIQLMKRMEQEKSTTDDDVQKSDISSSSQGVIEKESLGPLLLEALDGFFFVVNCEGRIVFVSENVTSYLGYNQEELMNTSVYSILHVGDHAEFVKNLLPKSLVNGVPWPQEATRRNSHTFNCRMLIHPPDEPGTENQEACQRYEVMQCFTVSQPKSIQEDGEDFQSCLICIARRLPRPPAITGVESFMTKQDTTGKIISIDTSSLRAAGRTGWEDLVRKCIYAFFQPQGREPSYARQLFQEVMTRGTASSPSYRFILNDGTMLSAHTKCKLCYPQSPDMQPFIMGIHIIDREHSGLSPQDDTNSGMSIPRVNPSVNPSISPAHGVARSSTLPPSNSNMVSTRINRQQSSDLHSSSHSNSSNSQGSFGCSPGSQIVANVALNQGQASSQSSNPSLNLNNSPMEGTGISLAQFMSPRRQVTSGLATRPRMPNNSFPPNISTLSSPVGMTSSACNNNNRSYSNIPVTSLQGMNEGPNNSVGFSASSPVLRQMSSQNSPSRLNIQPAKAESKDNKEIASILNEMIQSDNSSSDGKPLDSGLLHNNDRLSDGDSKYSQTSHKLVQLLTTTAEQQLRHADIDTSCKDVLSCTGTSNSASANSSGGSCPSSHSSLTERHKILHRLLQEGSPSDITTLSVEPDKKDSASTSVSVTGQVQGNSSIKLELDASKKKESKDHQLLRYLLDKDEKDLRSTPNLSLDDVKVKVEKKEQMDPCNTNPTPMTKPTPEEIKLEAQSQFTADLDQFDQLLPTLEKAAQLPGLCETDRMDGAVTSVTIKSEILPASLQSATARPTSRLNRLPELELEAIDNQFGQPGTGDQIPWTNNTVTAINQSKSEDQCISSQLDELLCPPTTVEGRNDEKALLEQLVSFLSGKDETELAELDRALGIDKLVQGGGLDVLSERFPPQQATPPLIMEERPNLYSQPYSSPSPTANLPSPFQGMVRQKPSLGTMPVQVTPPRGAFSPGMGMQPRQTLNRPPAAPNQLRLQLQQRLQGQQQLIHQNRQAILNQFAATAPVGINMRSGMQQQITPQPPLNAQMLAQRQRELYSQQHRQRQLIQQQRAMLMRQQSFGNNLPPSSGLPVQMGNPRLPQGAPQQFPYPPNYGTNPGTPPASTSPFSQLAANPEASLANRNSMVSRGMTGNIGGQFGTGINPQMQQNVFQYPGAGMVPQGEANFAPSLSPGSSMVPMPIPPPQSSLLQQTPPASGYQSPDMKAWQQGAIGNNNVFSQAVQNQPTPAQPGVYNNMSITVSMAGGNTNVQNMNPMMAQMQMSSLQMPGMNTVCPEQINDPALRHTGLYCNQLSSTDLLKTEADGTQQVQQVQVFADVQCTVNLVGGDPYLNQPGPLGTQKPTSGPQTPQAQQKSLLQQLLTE

With `CCN(CC)c1ccc(C(NC(=O)C(C)C)c2ccc3cccnc3c2O)cc1` (stereo not drawn) the inhibition [1] was 55.9% (active), the inhibition [2] was 56% (active) and the inhibition [3] was 78.3% (active). The inhibition [4] was 66.5% (active), the inhibition [5] was 86.3% (active) and the inhibition [6] was 103% (active). For the same compound, the inhibition [7] was 90% (active) and the inhibition [8] was 84.9% (active).
For `Cc1cccc(-n2c(N)c(-c3nc4ccccc4n3C)c3nc4ccccc4nc32)c1`, the inhibition [1] was -11.4%, the inhibition [2] was -15% and the inhibition [3] was -14.8%. For the same compound, the inhibition [4] was -15.4%, the inhibition [5] was 8.3% and the inhibition [6] was -11.5%. The inhibition [7] was 10.3% and the inhibition [8] was 1.82%.
In the case of `COc1cc(C2c3cc4c(cc3C(OC3OC5COC(c6cccs6)OC5C(O)C3O)C3COC(=O)C23)OCO4)cc(OC)c1O` (stereo not drawn), the inhibition [1] is reported as 72.2% (active), the inhibition [2] is reported as -8.11% and the inhibition [3] is reported as 26%. For the same compound, the inhibition [4] was -26.7%, the inhibition [5] was 73.9% (active) and the inhibition [6] was 82.6% (active). The inhibition [7] was 54.5% (active) and the inhibition [8] was -36.1%.
Compound `c1ccc(-c2nn(-c3ccccc3)[n+](-c3ccccc3)n2)cc1` has an inhibition [1] of 20.3%, an inhibition [2] of 14.7% and an inhibition [3] of -0.24%. The inhibition [4] was 15.6%, the inhibition [5] was 23.8% and the inhibition [6] was 43.8% (active). The inhibition [7] was 46% (active) and the inhibition [8] was 48.5% (active).
With `CN(Cc1cnc2nc(N)nc(N)c2n1)c1ccc(C(=O)N[C@@H](CCC(=O)O)C(=O)O)cc1` the inhibition [1] was 66.7% (active), the inhibition [2] was 12.6% and the inhibition [3] was 35%. The inhibition [4] was 8.93%, the inhibition [5] was 76.9% (active) and the inhibition [6] was 54.9% (active). For the same compound, the inhibition [7] was 55.4% (active) and the inhibition [8] was 22.7%.
For `CC(C)(O)C#Cc1ccc([C@@H]2C[C@H]3CN(c4ccccc4)C(=O)[C@]34CCCN24)s1`, the inhibition [1] was 42.9%, the inhibition [2] was 41.9% (active) and the inhibition [3] was 45.8%. For the same compound, the inhibition [4] was 42.1% (active), the inhibition [5] was 61.3% (active) and the inhibition [6] was 82% (active). The inhibition [7] was 28.3% and the inhibition [8] was 88.8% (active).
For `COC(=O)c1cc(O)cc(OC)c1Oc1cc(C)cc(O)c1C(=O)O`, the inhibition [1] was 13.8%, the inhibition [2] was 62.9% (active) and the inhibition [3] was 54.2% (active). For the same compound, the inhibition [4] was 60.2% (active), the inhibition [5] was 56.5% (active) and the inhibition [6] was 73% (active). The inhibition [7] was 66.9% (active) and the inhibition [8] was 65.5% (active).
For `Nc1ncn([C@@H]2O[C@H](CO)[C@@H](O)[C@H]2O)c(=O)n1`, the inhibition [1] was 76.7% (active), the inhibition [2] was 57.1% (active) and the inhibition [3] was -17.7%. The inhibition [4] was 45.7% (active), the inhibition [5] was 69.6% (active) and the inhibition [6] was 90.2% (active). For the same compound, the inhibition [7] was 82.3% (active) and the inhibition [8] was 80.9% (active).
In the case of `CCCc1nc2c(=O)n(C)c(=O)nc-2n(C)n1`, the inhibition [1] is reported as 70.5% (active), the inhibition [2] is reported as 66.6% (active) and the inhibition [3] is reported as 18.4%. For the same compound, the inhibition [4] was 64% (active), the inhibition [5] was 56.5% (active) and the inhibition [6] was 68.8% (active). The inhibition [7] was 72.8% (active) and the inhibition [8] was 73.5% (active).
For `CCN1/C(=C/c2ccc3cc(C)ccc3[n+]2CC)Sc2ccccc21`, the inhibition [1] was 57% (active), the inhibition [2] was 78.5% (active) and the inhibition [3] was 45%. The inhibition [4] was 80.2% (active), the inhibition [5] was 72.2% (active) and the inhibition [6] was 105% (active). For the same compound, the inhibition [7] was 92.3% (active) and the inhibition [8] was 82.7% (active).
In the case of `CCN1/C(=C/C(C)=C/c2sc3ccccc3[n+]2CC)Sc2ccccc21`, the inhibition [1] is reported as 80.9% (active), the inhibition [2] is reported as 84.2% (active) and the inhibition [3] is reported as 58.4% (active). The inhibition [4] was 81.6% (active), the inhibition [5] was 77% (active) and 81.8% (active) and the inhibition [6] was 107% (active) and 106% (active). The inhibition [7] was 89.7% (active) and 93.3% (active) and the inhibition [8] was 88.1% (active) and 89.4% (active).
In the case of `CN(Cc1cnc2nc(N)nc(N)c2n1)c1ccc(C(=O)NC(CCC(=O)O)C(=O)O)c2ccccc12` (stereo not drawn), the inhibition [1] is reported as 63.8% (active), the inhibition [2] is reported as 15% and the inhibition [3] is reported as 68% (active). The inhibition [4] was 13.2%, the inhibition [5] was 77.9% (active) and the inhibition [6] was 45.5% (active). For the same compound, the inhibition [7] was 47.6% (active) and the inhibition [8] was 12.9%.
In the case of `Cc1sc(NC(=O)/C=C/c2ccc3c(c2)OCO3)nc1-c1ccccc1`, the inhibition [1] is reported as 24.4%, the inhibition [2] is reported as 59.1% (active) and the inhibition [3] is reported as 32.1%. For the same compound, the inhibition [4] was 57.7% (active), the inhibition [5] was 42.9% (active) and the inhibition [6] was 74.9% (active). For the same compound, the inhibition [7] was 74.1% (active) and the inhibition [8] was 70.9% (active).
For `CC1(C)CC(N2CCCCC2)=CC(=[N+]2CCCCC2)C1`, the inhibition [1] was 21.5%, the inhibition [2] was 44.1% (active) and the inhibition [3] was 14.8%. For the same compound, the inhibition [4] was 39.7% (active), the inhibition [5] was 30.1% (active) and the inhibition [6] was 80% (active). For the same compound, the inhibition [7] was 69.1% (active) and the inhibition [8] was 67.3% (active).
In the case of `COCCn1c(C)cc(C(=O)COC(=O)c2ccccc2Br)c1C`, the inhibition [1] is reported as 71.7% (active), the inhibition [2] is reported as 57% (active) and the inhibition [3] is reported as 46.2%. The inhibition [4] was 36.7% (active), the inhibition [5] was 57.1% (active) and the inhibition [6] was -4.05%. The inhibition [7] was 50.9% (active) and the inhibition [8] was 16.6%.
Work on `Cc1cccc2sc(NNC(=O)c3ccc(S(=O)(=O)N4CC(C)CC(C)C4)cc3)nc12` (stereo not drawn) yielded an inhibition [1] of 31%, an inhibition [2] of 23.7% and an inhibition [3] of 32.8%. For the same compound, the inhibition [4] was 34% (active), the inhibition [5] was 25% and the inhibition [6] was 45% (active). The inhibition [7] was 36.2% and the inhibition [8] was 40.9% (active).
In the case of `CC(=O)c1cccc(N=c2scc(-c3ccc(S(=O)(=O)N4CCOCC4)cc3)n2CCO)c1`, the inhibition [1] is reported as 21.9%, the inhibition [2] is reported as 47.4% (active) and the inhibition [3] is reported as -14.3%. The inhibition [4] was 49.4% (active), the inhibition [5] was 35.2% (active) and the inhibition [6] was 63.3% (active). The inhibition [7] was 69.7% (active) and the inhibition [8] was 61.1% (active).
In the case of `Cc1ccc(/C=C/C(=O)c2c(C)cc(C)[nH]c2=O)cc1`, the inhibition [1] is reported as 46.8% (active), the inhibition [2] is reported as 40% (active) and the inhibition [3] is reported as 47% (active). For the same compound, the inhibition [4] was 46.4% (active), the inhibition [5] was 35.3% (active) and the inhibition [6] was 42.8% (active). For the same compound, the inhibition [7] was 50.4% (active) and the inhibition [8] was 60.4% (active).
In the case of `COC(=O)C1=C(CN2CCCc3ccccc32)NC(=O)NC1c1ccc(F)cc1` (stereo not drawn), the inhibition [1] is reported as 65.7% (active), the inhibition [2] is reported as 32.3% (active) and the inhibition [3] is reported as 60% (active). The inhibition [4] was 34.7% (active), the inhibition [5] was 71.5% (active) and the inhibition [6] was 17%. For the same compound, the inhibition [7] was 63.3% (active) and the inhibition [8] was 4.51%.
For `Cc1cc(/C=C2\SC(=S)N(C)C2=O)c(C)n1-c1ccc(O)cc1`, the inhibition [1] was 73.9% (active), the inhibition [2] was 61.8% (active) and the inhibition [3] was 49% (active). The inhibition [4] was 47.5% (active), the inhibition [5] was 40.3% (active) and the inhibition [6] was 7.93%. For the same compound, the inhibition [7] was 48% (active) and the inhibition [8] was 39.5% (active).
With `CCCCCCCCCCn1ccc(=N)cc1` the inhibition [1] was 70.1% (active), the inhibition [2] was 81.1% (active) and the inhibition [3] was 51.3% (active). The inhibition [4] was 80.4% (active), the inhibition [5] was 69.4% (active) and the inhibition [6] was 102% (active). The inhibition [7] was 90.2% (active) and the inhibition [8] was 83.7% (active).
For `COc1ccc(-c2c[n+]3c(n2-c2ccc(C)cc2)CCCCC3)cc1`, the inhibition [1] was 36.5%, the inhibition [2] was 60.1% (active) and the inhibition [3] was 32.6%. For the same compound, the inhibition [4] was 60.2% (active), the inhibition [5] was 53% (active) and the inhibition [6] was 105% (active). For the same compound, the inhibition [7] was 82% (active) and the inhibition [8] was 73.7% (active).
Work on `c1cc(CNc2ccc3c(c2)OCCO3)ccn1` yielded an inhibition [1] of -1.65%, an inhibition [2] of -11.2% and an inhibition [3] of -6.52%. The inhibition [4] was -0.58%, the inhibition [5] was 10% and the inhibition [6] was 2.45%. The inhibition [7] was 14.8% and the inhibition [8] was -8.35%.
In the case of `Cc1ccc(-n2c(-c3ccc(Br)cc3)c[n+]3c2CCc2ccc4cccnc4c2-3)cc1`, the inhibition [1] is reported as 89.4% (active), the inhibition [2] is reported as 86.1% (active) and the inhibition [3] is reported as 74.8% (active). The inhibition [4] was 87.5% (active), the inhibition [5] was 83.8% (active) and the inhibition [6] was 111% (active). For the same compound, the inhibition [7] was 95.8% (active) and the inhibition [8] was 96.3% (active).
With `CN(C(=O)OC(C)(C)C)c1ccc(-c2nc3ccccc3s2)cc1` the inhibition [1] was 87.1% (active), the inhibition [2] was 84.5% (active) and the inhibition [3] was 78.8% (active). The inhibition [4] was 76.6% (active), the inhibition [5] was 75.6% (active) and the inhibition [6] was 80.9% (active). The inhibition [7] was 77.3% (active) and the inhibition [8] was 78.5% (active).
For `COc1ccc(C)cc1NC(=O)c1nnn(Cc2cccc(C(F)(F)F)c2)c1N`, the inhibition [1] was 10.7%, the inhibition [2] was 41.8% (active) and the inhibition [3] was 27.5%. The inhibition [4] was 53.3% (active), the inhibition [5] was 39.6% (active) and the inhibition [6] was 56.2% (active). The inhibition [7] was 57.3% (active) and the inhibition [8] was 60.3% (active).
